Test results from the supplement of paper PMC6555819.

Legend:
Experiment in all cases: PBM binding z-score (relative to random genomic background probes); higher = stronger binding; sequences stand for … in GC…GCGATTGACAGCGTAGAATGAAGG
[1] = tested on: FXR:RXRa (NR concentration 270 nM, RXRa partner concentration 90 nM)
In short: (§1)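 Probes were double-stranded and carried 34-nt variable regions with direct-repeat seeds, single-nucleotide variants, half-site ablations and random human genomic background sequences, printed on custom Agilent 4×180K protein-binding microarrays. Arrays were incubated 1 h with ligand-free nuclear receptor dimers in PBS pH 7.4, 2% milk, 0.02% Triton X-100, 1 mM DTT, 0.2 mg/mL BSA and 0.4 mg/ml salmon testes DNA. Antibodies against each partner (one per run) detected binding, and scanned fluorescence was regression-normalized. Binding z-scores use the random background probes as reference.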

[2] = tested on: LXRa:RXRa (NR concentration 270 nM, RXRa partner concentration 90 nM)
In short: as §1

[3] = tested on: LXRa homodimer (NR concentration 270 nM)
In short: as §1

[4] = tested on: LXRb:RXRa (NR concentration 270 nM, RXRa partner concentration 90 nM)
In short: as §1

[5] = tested on: LXRb homodimer (NR concentration 270 nM)
In short: as §1

[6] = tested on: PPARa:RXRa (NR concentration 270 nM, RXRa partner concentration 90 nM)
In short: as §1

[7] = tested on: PPARg:RXRa (NR concentration 180 nM, RXRa partner concentration 90 nM)
In short: as §1

[8] = tested on: PPARg:RXRa 270nM:90nM, anti-RXR (NR concentration 270 nM, RXRa partner concentration 90 nM)
In short: as §1

[9] = tested on: PPARg:RXRa 30nM:10nM, anti-RXR (NR concentration 30 nM, RXRa partner concentration 10 nM)
In short: as §1

[10] = tested on: PPARg:RXRa 90nM:30nM, anti-RXR (NR concentration 90 nM, RXRa partner concentration 30 nM)
In short: as §1

[11] = tested on: PPARg:RXRa DBDmut IVT, anti-RXR (DBD mutation: RXRa K156A/R161A, NR concentration 270 nM, RXRa partner concentration 90 nM)
In short: as §1

[12] = tested on: PPARg:RXRa IVT, anti-PPARg (NR concentration 270 nM, RXRa partner concentration 90 nM)
In short: as §1

[13] = tested on: PPARg DBDmut:RXRa IVT, anti-PPARg (DBD mutation: PPARg1 K132A/R137A, NR concentration 270 nM, RXRa partner concentration 90 nM)
In short: as §1

[14] = tested on: PPARg DBDmut IVT, anti-PPARg (DBD mutation: PPARg1 K132A/R137A, NR concentration 270 nM)
In short: as §1

[15] = tested on: PPARg homodimer (NR concentration 180 nM)
In short: as §1

[16] = tested on: PXR:RXRa (NR concentration 270 nM, RXRa partner concentration 90 nM)
In short: as §1

[17] = tested on: PXR homodimer (NR concentration 270 nM)
In short: as §1

[18] = tested on: RARa:RXR (NR concentration 270 nM, RXRa partner concentration 90 nM)
In short: as §1

[19] = tested on: RARa homodimer (NR concentration 270 nM)
In short: as §1

[20] = tested on: RARb:RXRa (NR concentration 270 nM, RXRa partner concentration 90 nM)
In short: as §1

For CGTCCAAGGTCATAGGAGGTCAGTGTAGACAGAT, the PBM binding z-score [1] was 7.58, the PBM binding z-score [2] was 7.26 and the PBM binding z-score [3] was 4.98. It also gave a PBM binding z-score [4] of 6.27, a PBM binding z-score [5] of 1.28 and a PBM binding z-score [6] of 5.83. The PBM binding z-score [7] was 5.64, the PBM binding z-score [8] was 5.77 and the PBM binding z-score [9] was 2.31. It also gave a PBM binding z-score [10] of 4.68, a PBM binding z-score [11] of 3.65 and a PBM binding z-score [12] of 4.6. The PBM binding z-score [13] was 0.558, the PBM binding z-score [14] was 0.275 and the PBM binding z-score [15] was 4.52. It also gave a PBM binding z-score [16] of 6.7, a PBM binding z-score [17] of 3.78 and a PBM binding z-score [18] of 6.16. It also gave a PBM binding z-score [19] of 1.57 and a PBM binding z-score [20] of 5.32.
For AATACAGGGTCACTAGGCCAGCGTAGGTACGAAT, the PBM binding z-score [1] was 6.02, the PBM binding z-score [2] was 4.76 and the PBM binding z-score [3] was 0.904. It also gave a PBM binding z-score [4] of 3.93, a PBM binding z-score [5] of 0.853 and a PBM binding z-score [6] of 5.62. The PBM binding z-score [7] was 7.64, the PBM binding z-score [8] was 6.28 and the PBM binding z-score [9] was 3.54. For the same sequence, the PBM binding z-score [10] was 5.52, the PBM binding z-score [11] was 4.14 and the PBM binding z-score [12] was 5.63. It also gave a PBM binding z-score [13] of 1.74, a PBM binding z-score [14] of 1 and a PBM binding z-score [15] of 1.64. The PBM binding z-score [16] was 3.02, the PBM binding z-score [17] was 0.293 and the PBM binding z-score [18] was 3.54. It also gave a PBM binding z-score [19] of 0.674 and a PBM binding z-score [20] of 4.17.
CGTCCAAGGTCAGAGGTCAGTGAAGAGATGACGG was tested, and the PBM binding z-score [1] was 6.67, the PBM binding z-score [2] was 5.39 and the PBM binding z-score [3] was 1.56. The PBM binding z-score [4] was 4.73, the PBM binding z-score [5] was 0.465 and the PBM binding z-score [6] was 6.09. The PBM binding z-score [7] was 8.26, the PBM binding z-score [8] was 6.86 and the PBM binding z-score [9] was 5.6. For the same sequence, the PBM binding z-score [10] was 7.06, the PBM binding z-score [11] was 2.44 and the PBM binding z-score [12] was 4.65. It also gave a PBM binding z-score [13] of 0.388, a PBM binding z-score [14] of -0.499 and a PBM binding z-score [15] of 3.51. The PBM binding z-score [16] was 5.72, the PBM binding z-score [17] was 1.13 and the PBM binding z-score [18] was 7.11. It also gave a PBM binding z-score [19] of 0.938 and a PBM binding z-score [20] of 5.55.
With CCATACGGGTCAAGGTTATAGCACGGGTGGTACG the PBM binding z-score [1] was 5.13, the PBM binding z-score [2] was 3.28 and the PBM binding z-score [3] was 0.265. It also gave a PBM binding z-score [4] of 2.54, a PBM binding z-score [5] of -0.237 and a PBM binding z-score [6] of 4.84. The PBM binding z-score [7] was 4.87, the PBM binding z-score [8] was 4.32 and the PBM binding z-score [9] was 1.07. For the same sequence, the PBM binding z-score [10] was 3.23, the PBM binding z-score [11] was 1.2 and the PBM binding z-score [12] was 3.15. For the same sequence, the PBM binding z-score [13] was 0.543, the PBM binding z-score [14] was -0.539 and the PBM binding z-score [15] was 2.1. The PBM binding z-score [16] was 3.06, the PBM binding z-score [17] was 0.247 and the PBM binding z-score [18] was 3.82. The PBM binding z-score [19] was 0.795 and the PBM binding z-score [20] was 4.1.
For GAGACTGGGGCATCAGCAGGTTACCATAACTTAA, the PBM binding z-score [1] was 0.0727, the PBM binding z-score [2] was 0.0866 and the PBM binding z-score [3] was -0.0013. The PBM binding z-score [4] was 1.28, the PBM binding z-score [5] was 0.0718 and the PBM binding z-score [6] was 1.73. It also gave a PBM binding z-score [7] of 1.71, a PBM binding z-score [8] of 1.63 and a PBM binding z-score [9] of 0.0526. It also gave a PBM binding z-score [10] of 0.657, a PBM binding z-score [11] of 4.76 and a PBM binding z-score [12] of 4.68. The PBM binding z-score [13] was 0.663, the PBM binding z-score [14] was 0.792 and the PBM binding z-score [15] was 0.579. For the same sequence, the PBM binding z-score [16] was 0.391, the PBM binding z-score [17] was 0.295 and the PBM binding z-score [18] was 0.706. The PBM binding z-score [19] was -0.0469 and the PBM binding z-score [20] was 1.09.
In the case of ATCTCTAGGTAAAGATAGTTCAGTGAATGCAAAT, the PBM binding z-score [1] is reported as 0.206, the PBM binding z-score [2] is reported as 4.16 and the PBM binding z-score [3] is reported as 0.484. For the same sequence, the PBM binding z-score [4] was 0.65, the PBM binding z-score [5] was 0.725 and the PBM binding z-score [6] was 0.625. The PBM binding z-score [7] was 0.646, the PBM binding z-score [8] was 0.562 and the PBM binding z-score [9] was 1.03. It also gave a PBM binding z-score [10] of 0.949, a PBM binding z-score [11] of 2.16 and a PBM binding z-score [12] of 1.66. For the same sequence, the PBM binding z-score [13] was 1.03, the PBM binding z-score [14] was 1.61 and the PBM binding z-score [15] was 0.566. For the same sequence, the PBM binding z-score [16] was 0.795, the PBM binding z-score [17] was 0.763 and the PBM binding z-score [18] was 0.643. The PBM binding z-score [19] was 0.47 and the PBM binding z-score [20] was 0.654.
For TCATATAGGTATTACAGGTGAAAGTCGGCATCTA, the PBM binding z-score [1] was 1.47, the PBM binding z-score [2] was 2.05 and the PBM binding z-score [3] was 1.08. It also gave a PBM binding z-score [4] of 1.34, a PBM binding z-score [5] of 0.496 and a PBM binding z-score [6] of 1.67. The PBM binding z-score [7] was 1.1, the PBM binding z-score [8] was 2.38 and the PBM binding z-score [9] was 4.15. The PBM binding z-score [10] was 3.27, the PBM binding z-score [11] was 3.05 and the PBM binding z-score [12] was 1.69. The PBM binding z-score [13] was 0.864, the PBM binding z-score [14] was 0.68 and the PBM binding z-score [15] was 1.37. The PBM binding z-score [16] was 0.945, the PBM binding z-score [17] was 0.656 and the PBM binding z-score [18] was 1.39. The PBM binding z-score [19] was 1.42 and the PBM binding z-score [20] was 0.578.
Sequence CCTATCAGTTGACCATAAGGGCAACCGAAGCTCG has a PBM binding z-score [1] of 0.965, a PBM binding z-score [2] of 0.314 and a PBM binding z-score [3] of 0.218. For the same sequence, the PBM binding z-score [4] was 0.583, the PBM binding z-score [5] was 0.56 and the PBM binding z-score [6] was 0.693. For the same sequence, the PBM binding z-score [7] was 0.456, the PBM binding z-score [8] was 0.233 and the PBM binding z-score [9] was -0.0186. It also gave a PBM binding z-score [10] of 0.0779, a PBM binding z-score [11] of -0.0435 and a PBM binding z-score [12] of 0.067. It also gave a PBM binding z-score [13] of -0.241, a PBM binding z-score [14] of 0.0861 and a PBM binding z-score [15] of 1.5. The PBM binding z-score [16] was 0.754, the PBM binding z-score [17] was 0.186 and the PBM binding z-score [18] was 1.14. The PBM binding z-score [19] was 0.698 and the PBM binding z-score [20] was 1.6.
